Reference: PubChem BioAssay (NCATS)
Records with an inconclusive call do not appear. Activity calls are given as the source filed them. Calls follow the shape of the dose curve; as a rule, active = well fitted curve in the direction sought with a large enough effect; inconclusive = small, poorly fitted or top-dose-only effect, or another doubt; inactive = no such curve, though single readings can be large; an effect the other way counts as inactive or inconclusive.

What was measured:
[1] = target: Cytochrome P450 3A7 (Homo sapiens) (UniProt P24462); assay: Cytochrome P450 family 3 subfamily A member 7 (CYP3A7) small molecule antagonists: luciferase biochemical qHTS assay (AID 1963596); also: % is scaled to controls: 0 for no effect and ±100 for the full control effect; nearly all actives have a fitted effect of over 40% in size
Summary of the method: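 Recombinant CYP3A7 P450-Glo luminescent assay: enzyme-proluciferin substrate mix preincubated with compound 10 min at room temperature, reaction started with NADPH regeneration system for 1 h. Luciferin detected by luminescence; ketoconazole as positive control.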

[2] = Viability qHTS for spleen associated tyrosine kinase inhibitor (SYKi) naive MV4-11 cells (AID 1963823); also: nearly all actives have a fitted effect of over 40% in size
Summary of the method: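 Compounds were dispensed acoustically onto plates, MV4-11 cells (SYKi-naive) added at 500 per well, and plates incubated 72 hr at 37 C. CellTiter-Glo was added and luminescence measured after 10 min.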

[3] = Viability qHTS for spleen associated tyrosine kinase inhibitor (SYKi) drug resistant MV4-11 cells (AID 1963824); also: nearly all actives have a fitted effect of over 35% in size
Summary of the method: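 SYK inhibitor-resistant MV4-11 AML cells, 500 per well, added to predispensed compounds and incubated 72 hr at 37 C, 5% CO2. Viability measured by CellTiter-Glo luminescence after 10 min at room temperature.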

[4] = Cellular viability qHTS for adrenocortical cancer (ACC) cell line SW-13 (AID 1963989); conditions: SW-13 ACC cells viability, CellTiter-Glo, 48 h; activity (max response): active compounds read low;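 also: cells grown in serum-free medium with ITS supplement; % is scaled to controls: 0 for no effect and ±100 for the full control effect; nearly all actives have a fitted effect of over 65% in size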
Summary of the method: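 Compound titrations (up to 46 uM final, in DMSO) were applied to SW-13 cells for 48 h at 37C/5% CO2. Reading used CellTiter-Glo after 20 min at room temperature; fitted curves yielded IC50 and efficacy.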

[5] = Cellular viability qHTS for adrenocortical cancer (ACC) cell line NCI-H295R (AID 1963990);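 also: 0% = DMSO only wells and -100% = full killing with cytotoxic reference compound; nearly all actives have a fitted effect of over 60% in size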
Summary of the method: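 Readout: CellTiter-Glo luminescence, 20 min RT. Exposure: 48 h, 37C/5% CO2. Cells: NCI-H295R, ITS-DMEM serum-free. Range: up to 46 uM. Analysis: 4PL fit, IC50 plus efficacy.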

Cytochrome P450 3A7 (Homo sapiens), sequence (P24462 whole entry, looked up): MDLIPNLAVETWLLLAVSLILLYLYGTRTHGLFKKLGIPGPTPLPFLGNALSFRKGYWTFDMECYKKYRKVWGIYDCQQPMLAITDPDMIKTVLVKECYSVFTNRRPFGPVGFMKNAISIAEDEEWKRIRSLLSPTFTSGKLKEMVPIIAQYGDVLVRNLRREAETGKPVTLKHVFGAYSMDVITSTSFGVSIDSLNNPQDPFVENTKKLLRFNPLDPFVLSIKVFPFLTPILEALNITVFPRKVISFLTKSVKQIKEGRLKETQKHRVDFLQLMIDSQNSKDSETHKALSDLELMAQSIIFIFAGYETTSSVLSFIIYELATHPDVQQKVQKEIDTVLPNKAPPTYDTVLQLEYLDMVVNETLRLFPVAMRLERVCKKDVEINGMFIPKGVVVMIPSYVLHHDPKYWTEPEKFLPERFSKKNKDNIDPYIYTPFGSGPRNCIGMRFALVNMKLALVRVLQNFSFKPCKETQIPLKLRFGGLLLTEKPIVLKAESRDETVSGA

CC(=O)Oc1ccc(C)cc1
inactive: Potency [1] | Potency [2] | Potency [3] | activity (max response) [4] 6.29% | Potency [5]

CCCCCCCCCCCCCCCCCCO
inactive: Potency [1] | Potency [2] | Potency [3] | activity (max response) [4] -0.0263% | Potency [5]

O=C(O)Cc1sc(-c2ccccc2)nc1-c1ccc(Cl)cc1
inactive: Potency [1] | Potency [2] | Potency [3] | activity (max response) [4] 0.388% | Potency [5]

NC(=O)COCCN1CCN(C(c2ccccc2)c2ccc(Cl)cc2)CC1 (stereo not given)
inactive: Potency [1] | Potency [2] | Potency [3] | activity (max response) [4] 0.82% | Potency [5]

O=C(CN1CCNCC1)NC1CCCCC1
inactive: Potency [1] | Potency [2] | Potency [3] | activity (max response) [4] -8.69% | Potency [5]

CCN(CC)CC(=O)Nc1c(C)cccc1C(=O)OC
inactive: Potency [1] | Potency [2] | Potency [3] | activity (max response) [4] -5.08% | Potency [5]

CN(C)CC[C@@H](c1ccc(Br)cc1)c1ccccn1
inactive: Potency [1] | Potency [2] | Potency [3] | activity (max response) [4] 2.25% | Potency [5]

CC(=O)N(CC(O)CN(C(C)=O)c1c(I)c(C(=O)NCC(O)CO)c(I)c(C(=O)NCC(O)CO)c1I)c1c(I)c(C(=O)NCC(O)CO)c(I)c(C(=O)NCC(O)CO)c1I (stereo not given)
inactive: Potency [1] | Potency [2] | Potency [3] | activity (max response) [4] 14.1% | Potency [5]

COc1ccc(C2C(=O)c3ccccc3C2=O)cc1
inactive: Potency [1] | Potency [2] | Potency [3] | activity (max response) [4] 8.16% | Potency [5]

NC[C@H]1O[C@H](O[C@H]2[C@H](O)[C@@H](O[C@H]3O[C@H](CO)[C@@H](O)[C@H](N)[C@H]3O)[C@H](N)C[C@@H]2N)[C@H](N)[C@@H](O)[C@@H]1O
inactive: Potency [1] | Potency [2] | Potency [3] | activity (max response) [4] -3.44% | Potency [5]

N[C@@H](CCC(=O)N[C@@H](CS)C(=O)NCC(=O)O)C(=O)O
inactive: Potency [1] | Potency [2] | Potency [3] | activity (max response) [4] -1.28% | Potency [5]

O=C(COCC(=O)N1CCN(C(c2ccccc2)c2ccccc2)CC1)Nc1ccc(Cl)cc1C(=O)O
inactive: Potency [1] | Potency [2] | Potency [3] | activity (max response) [4] -10.1% | Potency [5]

C=Cc1c(C)c2cc3[nH]c(cc4nc(cc5nc(cc1[nH]2)C(C)=C5CCC(=O)O)C(CCC(=O)O)=C4C)c(C)c3C=C
inactive: Potency [1] | Potency [2] | Potency [3] | activity (max response) [4] -8.14% | Potency [5]

CN(C)CCN(Cc1ccsc1)c1ccccn1
inactive: Potency [1] | Potency [2] | Potency [3] | activity (max response) [4] 6.67% | Potency [5]

O=C(O)Cn1cnnn1
inactive: Potency [1] | Potency [2] | Potency [3] | activity (max response) [4] 12.6% | Potency [5]

COc1ccc(C(=O)NCc2ccc(OCCN(C)C)cc2)cc1OC
inactive: Potency [1] | Potency [2] | Potency [3] | activity (max response) [4] 1.66% | Potency [5]

CCNC(=O)/C=C/c1cccc(Br)c1
inactive: Potency [1] | Potency [2] | Potency [3] | activity (max response) [4] -10.3% | Potency [5]

Cc1nc(-c2ccc(Cl)cc2)oc1COC(C)(C)C(=O)O
inactive: Potency [1] | Potency [2] | Potency [3] | activity (max response) [4] -4.84% | Potency [5]

CCC(=O)Nc1ccc(O)cc1
inactive: Potency [1] | Potency [2] | Potency [3] | activity (max response) [4] 0.747% | Potency [5]

CCCCCCCCCCCCCCCCCC(=O)OCC(O)CO (stereo not given)
inactive: Potency [1] | Potency [2] | Potency [3] | activity (max response) [4] 5.37% | Potency [5]

N=C(N)N1CCc2ccccc2C1
inactive: activity change, negative = inhibition [1] 2.18% [at 4.83 µM] | viability (% of control) [2] 81.1% [at 4.97 µM] | viability, % of control [3] 96.6% [at 4.97 µM] | activity (max response) [4] -5.8% | activity change, negative = viability loss [5] -6.61% [at 3.81 µM]

NCCC(O)(P(=O)(O)O)P(=O)(O)O
inactive: Potency [1] | Potency [2] | Potency [3] | activity (max response) [4] 6.05% | Potency [5]

CN(C)C(=O)Oc1ccc[n+](C)c1
inactive: Potency [1] | Potency [2] | Potency [3] | activity (max response) [4] 13.3% | Potency [5]

CNC(=O)CN(CCN(CCN(CC(=O)[O-])CC(=O)NC)CC(=O)[O-])CC(=O)[O-].O.[Gd+3]
inactive: Potency [1] | Potency [2] | Potency [3] | activity (max response) [4] -4.04% | Potency [5]

CC(=O)Nc1nnc(S(N)(=O)=O)s1
inactive: Potency [1] | Potency [2] | Potency [3] | activity (max response) [4] 5.04% | Potency [5]

CC[C@H]1OC(=O)[C@H](C)[C@@H](O[C@H]2C[C@@](C)(OC)[C@@H](O)[C@H](C)O2)[C@H](C)[C@@H](O[C@@H]2O[C@H](C)C[C@H](N(C)C)[C@H]2O)[C@](C)(O)C[C@@H](C)CN(C)[C@H](C)[C@@H](O)[C@]1(C)O
inactive: Potency [1] | Potency [2] | Potency [3] | activity (max response) [4] -23.1% | Potency [5]

Cc1ccc2ccc(Cl)cc2n1
inactive: Potency [1] | Potency [2] | Potency [3] | activity (max response) [4] 15.8% | Potency [5]

CC(=O)N[C@@H](CCC(N)=O)C(=O)O
inactive: Potency [1] | Potency [2] | Potency [3] | activity (max response) [4] 11.4% | Potency [5]

CC(C)NNC(=O)c1ccncc1
inactive: Potency [1] | Potency [2] | Potency [3] | activity (max response) [4] 1.43% | Potency [5]
